# From PubChem
# PAFAH1B2 inh: PAFAH1B2 enzyme inhibitors, primary screen, biochemical, fluorescence polarization, human; Platelet-activating factor acetylhydrolase IB subunit alpha2 (Homo sapiens), P68402; recombinant PAFAH1B2, FP-rhodamine activity probe; inhibition, % at 3.39 µM; 340,000 tested, 1.2% active;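 active = inhibition above the mean of all tested compounds plus 3 SD, cut at about 24% in these data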;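 note: 0% = enzyme with DMSO and 100% = wells lacking PAFAH1B2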
# PfM18AAP inh-1: PfM18AAP inhibitors, malaria aminopeptidase, primary screen, biochemical, QFRET, recombinant enzyme; M18 aspartyl aminopeptidase (Plasmodium falciparum 3D7); H-Glu-NHMec fluorogenic cleavage; inhibition, % at 7.35 µM; 290,000 tested, 1.2% active; AID 1822, 2009;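 active = inhibition above the campaign mean inhibition over all tested compounds plus 3 SD, cut at about 28% in these data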;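 note: 0% = plate median of test compound wells and 100% = 2 mM ZnCl2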
# DSG3 Ab inh: inhibitors of pemphigus antibody binding to DSG3, primary screen, biochemical, bead-based, flow cytometry, scFv-GFP | DSG3-coupled beads, scFv-anti-DSG3-GFP binding; stronger effect = lower value | binding (percent of control), % at 10 µM | 310,000 tested, 0.48% active;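 active = binding more than 3 SD below its plate's average and above zero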;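 note: hits lower antibody fragment binding to DSG3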
# Target sequence (P32926 whole entry, looked up, the tested form may be a part): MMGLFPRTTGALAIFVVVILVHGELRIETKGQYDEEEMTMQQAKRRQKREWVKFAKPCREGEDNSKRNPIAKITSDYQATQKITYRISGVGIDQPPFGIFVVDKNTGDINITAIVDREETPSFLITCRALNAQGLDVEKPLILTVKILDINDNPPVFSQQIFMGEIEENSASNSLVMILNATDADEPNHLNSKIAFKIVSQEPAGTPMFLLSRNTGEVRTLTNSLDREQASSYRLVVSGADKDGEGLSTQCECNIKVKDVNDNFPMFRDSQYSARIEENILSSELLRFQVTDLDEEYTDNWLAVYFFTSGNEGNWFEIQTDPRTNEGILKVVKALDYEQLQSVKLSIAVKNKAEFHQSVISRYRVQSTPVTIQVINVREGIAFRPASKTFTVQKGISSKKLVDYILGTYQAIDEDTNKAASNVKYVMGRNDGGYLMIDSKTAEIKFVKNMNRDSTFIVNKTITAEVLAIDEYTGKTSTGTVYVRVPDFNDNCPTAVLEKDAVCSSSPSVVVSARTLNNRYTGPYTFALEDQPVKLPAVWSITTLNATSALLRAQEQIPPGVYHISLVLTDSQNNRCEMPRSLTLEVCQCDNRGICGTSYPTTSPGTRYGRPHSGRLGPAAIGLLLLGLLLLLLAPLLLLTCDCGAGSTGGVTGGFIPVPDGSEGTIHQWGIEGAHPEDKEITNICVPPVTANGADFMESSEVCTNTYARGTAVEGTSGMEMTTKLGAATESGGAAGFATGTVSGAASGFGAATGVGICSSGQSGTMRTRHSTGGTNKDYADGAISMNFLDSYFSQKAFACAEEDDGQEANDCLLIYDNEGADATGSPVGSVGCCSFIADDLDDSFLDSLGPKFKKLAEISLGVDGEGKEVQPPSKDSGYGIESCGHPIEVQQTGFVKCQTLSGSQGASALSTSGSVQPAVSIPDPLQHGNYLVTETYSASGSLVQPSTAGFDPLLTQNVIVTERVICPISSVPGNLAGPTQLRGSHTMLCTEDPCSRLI
# PAFAH1B3 FP inh: PAFAH1B3 enzyme inhibitors, primary screen, biochemical, fluorescence polarization, human | Platelet-activating factor acetylhydrolase IB subunit alpha1 (Homo sapiens), Q15102 | recombinant PAFAH1B3, FP-rhodamine probe | inhibition, % at 3.39 µM | 340,000 tested, 0.28% active;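 active = inhibition above the screen-wide average of all tested compounds plus 3 SD, cut at about 25% in these data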;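 note: 0% = enzyme with DMSO only and 100% = wells lacking PAFAH1B3 protein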
# PAFAH2 FP inh: PAFAH2 enzyme inhibitors, primary screen, biochemical, fluorescence polarization, human. 340,000 tested, 0.99% active. recombinant PAFAH2, FP-rhodamine activity probe. inhibition, % at 3.39 µM;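 active = inhibition above the mean over all tested compounds plus 3 SD, cut at about 30% in these data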;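 note: inhibitors block probe labeling of enzyme so polarization drops; 0% = enzyme with DMSO and 100% = wells lacking PAFAH2 protein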
# pPAFAH inh: pPAFAH enzyme inhibitors, primary screen, biochemical, fluorescence polarization, human; Platelet-activating factor acetylhydrolase (Homo sapiens), Q13093; recombinant pPAFAH, FP-rhodamine probe fluorescence polarization; inhibition, % at 3.39 µM; 330,000 tested, 1.5% active;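 active = inhibition above the mean inhibition across the screen plus 3 SD, cut at about 25% in these data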;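 note: inhibitors block binding of the rhodamine activity-based probe so polarization drops; 0% = enzyme with DMSO and 100% = wells lacking pPAFAH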
# PfM18AAP inh-2: PfM18AAP inhibitors, malaria aminopeptidase, confirmation, biochemical, QFRET, recombinant enzyme, triplicate. shares compounds with PfM18AAP inh-1. H-Glu-NHMec fluorogenic cleavage. inhibition, % at 7.35 µM. 2,400 tested, 28% active;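 active = mean inhibition over replicate wells above the hit cutoff set for the earlier primary screen, cut at about 29% in these data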;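 note: 0% = median of test compound wells and 100% = 2 mM ZnCl2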
# CTSL1 counter: cathepsin L1 inhibitors, retest, confirmation, counter-screen for PFM18AAP inhibitor project, biochemical, QFRET, triplicate; shares compounds with PfM18AAP inh-1; purified cathepsin L1, Z-Leu-Arg-MCA fluorescence; inhibition, % at 5.96 µM; 2,400 tested, under 10 active; AID 2178, 2009;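 active = average inhibition across replicates above the hit cutoff set in the earlier primary screen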;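 note: 0% = median of test compound wells and 100% = Z-Phe-Ala-diazomethylketone 1 µM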
# pPAFAH confirm: pPAFAH (PLA2G7) enzyme inhibitors, confirmation, biochemical, fluorescence polarization, human; AID 463230, 2010; shares compounds with pPAFAH inh; 2,300 tested, 72% active; inhibition, % at 3.39 µM; recombinant pPAFAH, FP-Rh probe fluorescence polarization;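 active = mean inhibition of the triplicate above the hit cutoff set for the earlier primary screen, cut at about 25% in these data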;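 note: 0% = enzyme with DMSO and 100% = wells lacking pPAFAH enzyme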
# PAFAH2 confirm: PAFAH2 enzyme inhibitors, confirmation, biochemical, fluorescence polarization, human | shares compounds with PAFAH2 FP inh | AID 493030, 2011 | inhibition, % at 3.39 µM | recombinant PAFAH2, FP-rhodamine activity probe | 2,300 tested, 65% active;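 active = mean inhibition over three repeats above a set limit taken from the earlier primary screen, cut at about 30% in these data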;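 note: inhibitor blocks binding of rhodamine activity probe so polarization falls; 0% = enzyme with DMSO and 100% = wells lacking PAFAH2 protein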
# PAFAH1B3 conf FP: PAFAH1B3 enzyme inhibitors, confirmation, biochemical, fluorescence polarization, human; shares compounds with PAFAH1B3 FP inh; recombinant PAFAH1B3, FP-Rh activity-based probe; inhibition, % at 3.39 µM; 390 tested, 30% active;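 active = average inhibition over triplicate runs above the hit cutoff set in the earlier primary screen, cut at about 25% in these data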;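 note: 0% = enzyme with DMSO and 100% = wells lacking PAFAH1B3 protein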
# An asterisk follows results filed as active; . = no result shown. Only some compounds are listed: those with a hit (about 3.8% of all), similar ones and a draw of the others.
SMILES,PAFAH1B2 inh,PfM18AAP inh-1,DSG3 Ab inh,PAFAH1B3 FP inh,PAFAH2 FP inh,pPAFAH inh,PfM18AAP inh-2,CTSL1 counter,pPAFAH confirm,PAFAH2 confirm,others
O=c1c2ccccc2nc(COc2ccccc2)n1/N=C/c1ccc(O)c(O)c1,4,53*,99,11,30*,22,25,6,.,24,
O=C(COC(=O)c1ccc(S(=O)(=O)N2CCCCC2)cc1)NC1CCCCC1,.,.,102,.,.,.,.,.,.,.,
Cc1ccnc(Nc2nc(-c3ccc(O)c(O)c3)cs2)c1,3,62*,122,18,-8,41*,47*,-1,30*,.,
CCOc1ccc2[nH]c(C(=O)N/N=C/c3ccc(OC)cc3)cc2c1,2,6,108,1,-6,.,.,.,.,.,
N#C/C(=C\c1ccc(O)c(O)c1)S(=O)(=O)c1ccccc1,14,51*,101,17,64*,11,24,5,.,49*,
CCN1C(=O)N(C)C(N(O)C(=O)NC)C1(C)C (configuration not stated),3,42*,109,7,56*,-1,-59,-4,.,-5,
O=C(NN=Cc1ccc2c(c1)CCN2)c1cccs1,.,.,101,.,.,.,.,.,.,.,
Cc1nc2c(C(=O)NCc3ccccc3)c[nH]n2c(=O)c1Cl,9,3,100,-3,8,13,.,.,.,.,
COc1cccc(-n2c(SCc3cc(=O)oc4cc(O)c(O)cc34)nc3ccccc3c2=O)c1,2,56*,90,16,64*,94*,-10,6,92*,54*,
Oc1ccc(-c2csc(Nc3cccc4ccccc34)n2)cc1O,2,55*,95,7,16,72*,25,-13,66*,.,
CCN(CC)c1ccc(N=Cc2ccc(N(CC)CC)cc2O)cc1,1,43*,170,4,-1,29*,-22,-2,.,.,
O=C1ON=C(c2ccccc2)/C1=C/c1ccc(O)c(O)c1,8,60*,90,29*,10,7,37*,-4,.,.,PAFAH1B3 conf FP=47*
COC(=O)c1ccc(N2NC(=O)/C(=C/c3cc(OC)c(OC)c(OC)c3)C2=O)cc1,12,6,115,13,2,9,.,.,.,.,
CC1CCCC(C)N1/N=C/c1ccc(O)c(O)c1 (configuration not stated),4,64*,102,13,5,45*,46*,1,11,.,
COc1cc(/C=N/Nc2nc(C)cc(=O)[nH]2)ccc1O,2,19,92,2,4,-3,.,.,.,.,
NC(=O)c1sc2nc3c(c(-c4ccco4)c2c1N)CCC3,9,33*,110,24,44*,20,-27,-5,.,7,
CC(/C=N/n1c(-c2cc(C)[nH]n2)n[nH]c1=S)=C\c1ccco1,6,36*,.,-1,7,11,-26,-2,.,.,
CN1CCN(NC(=S)Nc2ccccc2)CC1,.,0,121,.,.,0,.,.,.,.,
O=C(/C=C1\NC2(CCCC2)Cc2ccccc21)C(=O)N/N=C/c1ccc(O)c(O)c1,8,64*,99,15,34*,48*,37*,2,87*,.,
O=C1CC(=Nc2ccc([N+](=O)[O-])cc2)NN1c1c(Cl)cc(Cl)cc1Cl,.,.,104,.,.,.,.,.,.,.,
O=C(C1CCN(S(=O)(=O)c2ccc(Cl)cc2)CC1)N1CCCCCCC1,6,5,103,8,-8,0,.,.,.,.,
COc1ccc(/C=C2/SC(c3ccc(C)cc3)=NC2=O)cc1OC,3,7,167,3,38*,4,.,.,.,26,
O=C(NNC(=O)c1ccc2ccccc2c1O)NC1CCCCC1,11,49*,108,30*,3,.,7,-1,.,.,PAFAH1B3 conf FP=25
O=c1[nH]nc(CNc2ccc(O)cc2)c2ccccc12,8,35*,92,17,15,59*,-18,0,-6,.,
C=CCSC1=N/C(=C\c2cc(OCC)c(OC(C)=O)c([N+](=O)[O-])c2)C(=O)S1,15,38*,126,8,60*,10,-44,2,.,65*,
SMILES,PAFAH1B2 inh,PfM18AAP inh-1,DSG3 Ab inh,PAFAH1B3 FP inh,PAFAH2 FP inh,pPAFAH inh,PfM18AAP inh-2,CTSL1 counter,pPAFAH confirm,PAFAH2 confirm,others
Cc1cc(NC(=O)c2ccc(Cl)cc2Cl)no1,8,0,102,2,0,12,.,.,.,.,
O=c1c(-c2ccc([N+](=O)[O-])cc2)coc2c(O)c(O)ccc12,9,45*,100,17,24,54*,25,-2,78*,.,
Nc1ccc2cc3ccccc3cc2c1,14,.,104,9,-1,.,.,.,.,.,
O=c1cc2oc3cc(O)c(O)cc3c(-c3ccccc3[N+](=O)[O-])c-2cc1O,17,59*,95,13,57*,88*,49*,-1,83*,.,
O=C(NNC(=O)c1cc(Cl)ccc1O)c1cccs1,5,35*,.,9,77*,8,-5,-3,.,73*,
Cc1cccc2cc(C#N)c(SCC(=O)N3CC(=O)Nc4ccccc43)nc12,-4,-3,101,-20,-16,2,.,.,.,.,
O=C(NC(=S)NNC(=O)c1ccccc1O)c1cccs1,4,44*,104,15,45*,13,3,-2,.,36*,
